# TRHR enhancer: qHTS for Small Molecule Agonists and Allosteric Enhancers of Human TRH Receptor: Primary Screen for Enhancers; Thyrotropin-releasing hormone receptor (Homo sapiens), P34981; TRHR cells, fluo-8 calcium fluorescence, EC20 TRH enhancement; enhancement, % at 2 µM; hit rate 0.66% among 360,000; in the data active = enhancement above about 30%
#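 TRHR-expressing cells loaded with fluo-8 calcium dye were read kinetically (ex 480/em 530) during compound addition, then stimulated with an EC20 of TRH (10 nM final). Enhancement of the Gq-mediated intracellular calcium response was scored.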
# PTHR1 ag: qHTS for PTHR1 Agonists: Primary Screen. HEK293 GP2 PTHR1 cells, GloSensor cAMP luminescence, 1 h. Parathyroid hormone/parathyroid hormone-related peptide receptor (Homo sapiens), Q03431. Potency, µM (series often up to 115 µM), most hits filed as activators. hit rate 0.075% among 410,000; note: nearly all actives have a fitted effect of over 55% in size
# Target sequence (Q03431 whole entry, looked up): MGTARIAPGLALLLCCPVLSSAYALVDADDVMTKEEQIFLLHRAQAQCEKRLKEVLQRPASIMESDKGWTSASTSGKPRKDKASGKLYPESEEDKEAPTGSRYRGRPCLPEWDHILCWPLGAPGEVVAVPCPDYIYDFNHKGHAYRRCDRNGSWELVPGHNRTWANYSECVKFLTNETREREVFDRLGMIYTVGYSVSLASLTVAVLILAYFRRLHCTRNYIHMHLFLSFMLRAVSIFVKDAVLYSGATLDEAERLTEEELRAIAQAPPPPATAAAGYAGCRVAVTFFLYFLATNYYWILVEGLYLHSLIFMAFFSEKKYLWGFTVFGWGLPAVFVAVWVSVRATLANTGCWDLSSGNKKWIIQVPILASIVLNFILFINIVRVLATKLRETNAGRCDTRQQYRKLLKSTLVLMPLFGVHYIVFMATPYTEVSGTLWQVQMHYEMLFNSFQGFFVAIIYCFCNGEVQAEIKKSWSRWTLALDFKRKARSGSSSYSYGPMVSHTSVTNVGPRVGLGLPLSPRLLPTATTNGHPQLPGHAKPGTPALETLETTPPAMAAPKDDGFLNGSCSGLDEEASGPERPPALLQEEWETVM
#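 HEK-293-derived GP2 cells expressing PTHR1 and a GloSensor cAMP reporter, 3,000/well, plated overnight, given luciferin plus IBMX (each 0.5 mM as added) for 1 h at 37 °C, then compound for 1 h at 37 °C. Luminescence was read after 15 min at room temperature.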
# GLP1R ag: qHTS of GLP-1 Receptor Agonists. AID 624172, 2012. HEK293 GLP-1R CRE-luciferase, luminescence, 4-6 h; cells express a hypersensitive GLP-1R form. Potency, µM (highest dose often 45.6 µM), usual class: activators. hit rate 0.007% among 380,000. Glucagon-like peptide 1 receptor (Homo sapiens), P43220
# GLP1R inv ag: qHTS of GLP-1 Receptor Inverse Agonists (Inhibition Mode) | HEK293 GLP-1R CRE-luciferase, luminescence, 24 h; GLP-1R form is constitutively active | hit rate 1.6% among 410,000 | Glucagon-like peptide 1 receptor (Homo sapiens), P43220 | Potency, µM (highest dose often 38.3 µM), most hits filed as inhibitors; note: nearly all actives have a fitted effect of over 55% in size
#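 HEK293 cells stably co-expressing a cAMP-responsive luciferase reporter and constitutively active GLP-1R were seeded, incubated 12 h, then exposed to compounds for 24 h at 37 C. Luminescence was read 12 min after detection reagent; inverse agonists lower signal.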
# HEK293 tox: qHTS of GLP-1 Receptor Inverse Agonists: Cytotox Screen; HEK293 cAMP-luciferase reporter cells, luminescence, 24 h; Potency, µM (top dose mostly 38.3 µM), most hits filed as inhibitors; AID 624418, 2012; hit rate 0.13% among 410,000;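 note: loss of luciferase light is scored as toxicity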
#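 Here, cytotoxicity is scored as loss of luminescence. The MLSMR collection was tested on cells seeded in medium containing 10% Nu serum, with a 24 hr compound exposure preceded by 12 hours of culture.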
# TRHR ag: qHTS for Small Molecule Agonists and Allosteric Enhancers of Human TRH Receptor: Primary Screen for Agonists. AID 493084, 2011. hit rate 0.18% among 360,000. activation, % at 2 µM. TRHR cells, calcium flux fluo-8, FDSS agonist mode; in the data active = activation above about 30%
#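 Fluo-8-loaded TRHR cells; 10 s baseline, compound added, kinetic Ca2+ fluorescence read 1/s, agonist mode.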
# Hits are given with their value; i = inactive; ? = inconclusive; nt = no result shown. The list is not random: actives were taken first. Their share in the collection is about 2.4%. Unless noted, calls come from the whole dose curve; as a rule, active = well fitted curve in the direction sought with a large enough effect; inconclusive = small, poorly fitted or top-dose-only effect, or another doubt; inactive = no such curve, though single readings can be large; an effect the other way counts as inactive or inconclusive.
SMILES,TRHR enhancer,PTHR1 ag,GLP1R ag,GLP1R inv ag,HEK293 tox,TRHR ag
COc1ccc(C(=O)Cn2c(=O)c(-c3cc(C)ccc3NC(C)=O)nc3ccccc32)cc1,i,?,nt,i,i,i
CN1C2CCC1CC(N(CCc1ccccc1)C(=O)c1ccc(Cl)cc1)C2 (configuration not stated),i,i,i,10µM,i,i
O=C(CN1CCN(c2ccc(Cl)cc2)CC1)Nc1ccc(Cl)c(C(F)(F)F)c1,i,i,nt,?,i,i
CC12CCC(C(=O)n3c1nc1ccccc13)C2(C)C (configuration not stated),i,?,i,1.6µM,i,i
COC(=O)c1c(NC(=O)CSc2nnc(-c3ccco3)n2Cc2ccccc2)sc(C)c1C,i,i,i,13µM,i,i
Cc1ccc(C23CC4CC(CC(C(=O)N5CCN(C)CC5)(C4)C2)C3)cc1,i,i,i,8.9µM,i,i
O=S(=O)(c1cccc(C(F)(F)F)c1)N1CCC(CO)(CCCc2ccccc2)CC1,i,i,i,?,i,i
NCCC(=O)N1c2ccccc2Sc2ccc(Cl)cc21,i,i,i,?,i,50
CCc1cc2c(=O)c(-c3cscn3)coc2cc1OC,i,nt,nt,nt,nt,i
COc1ccc(CNC(=O)c2cnc(C)cn2)c(OC)c1,i,i,i,i,i,i
COc1ccccc1NC(=O)NN1CCCCC1,i,i,i,?,i,i
CC(C)(C)c1ccc(C2CC2C(=O)N/N=C\c2ccc[nH]2)cc1 (configuration not stated),i,i,i,1.12µM,?,i
Cc1nn(Cc2ccccc2)c(C)c1NC(=O)CCCn1nc([N+](=O)[O-])c(Cl)c1C,i,i,i,i,i,i
O=C(Nc1cccc2ccccc12)/C(=C/c1cccc([N+](=O)[O-])c1)NC(=O)c1cccs1,34,i,i,i,i,i
COC(=O)c1ccc(/C=C(\C#N)c2nc3ccccc3s2)cc1,i,i,i,i,i,i
O=C(Nc1cc(C(F)(F)F)ccc1Cl)C(Sc1ccccn1)c1ccccc1 (configuration not stated),i,i,i,8.9µM,i,i
Cc1csc(NC(=O)CSc2nnc3c4ccccc4nc(C(C)(C)C)n23)n1,i,i,i,?,2.5µM,i
Cc1ccc(Nc2c(-c3ccccc3O)nc3ncccn23)cc1,i,i,i,10µM,i,i
COc1ccc(CCn2c(C3CCCCC3)nc3c(c(=O)c4ccccc4n3C)c2=O)cc1,i,i,i,?,5µM,i
Cn1cc(S(=O)(=O)N2CCc3ccccc32)cc1C(=O)Nc1ccc(C(F)(F)F)cc1,i,i,nt,?,i,i
O=C(CNc1cccc(C(F)(F)F)c1)Nc1cccc(S(=O)(=O)N2CCCC2)c1,i,i,i,2.5µM,i,i
CN(C(=O)COC(=O)/C=C/c1ccc(C(F)(F)F)cc1)c1c(N)n(Cc2ccccc2)c(=O)[nH]c1=O,i,i,i,i,i,i
O=C(COC(=O)C1CC1)NCCc1ccccc1,nt,i,i,i,i,nt
COCCNC(=O)C(c1ccco1)N(C(=O)Cn1nnc2ccccc21)c1cccc(C)c1C (configuration not stated),i,i,i,i,i,i
O=C(CCc1ccccc1)NC1(Cc2ccccc2)CCN(CCc2cccs2)C1=O (configuration not stated),i,i,i,10µM,i,i
SMILES,TRHR enhancer,PTHR1 ag,GLP1R ag,GLP1R inv ag,HEK293 tox,TRHR ag
CCOCCCn1c(SCC(=O)Nc2cccc(OC)c2)nc2ccccc2c1=O,i,i,i,?,i,i
COc1ccc(Nc2c(-c3ccc(OC)cc3)nc3cnccn23)cc1,34,i,i,i,i,i
CC1CCc2nc3ccccc3c(C(=O)OCC(=O)NC3CCS(=O)(=O)C3)c2C1 (configuration not stated),i,i,i,i,i,i
N#CCSc1nnc(COc2cccc3ccccc23)n1-c1ccccc1,i,i,i,i,i,i
CCN(Cc1ccccc1)Cc1c(O)ccc2c(=O)c(-c3ccc(Cl)cc3)c(C(F)(F)F)oc12,i,i,nt,i,i,i
CCN(CC)CCNc1nc(-n2nc(C)cc2C)nc2sc3c(c12)CC(C)(C)OC3,i,i,i,4.5µM,?,i
Cc1c(C(=O)NCc2ccc(F)cc2)c(-c2ccccc2)nn1-c1ccccc1,i,i,i,5µM,i,i
CC(=O)Nc1ccc(S(=O)(=O)Nc2nc3c(s2)CCCC3)cc1,i,i,i,i,i,i
CCOC(=O)CSc1nnc(C2CCCCC2)n1C,i,i,i,i,i,i
CCCS(=O)(=O)c1nc(S(=O)(=O)c2ccc(C)cc2)c(N2CCC(C)CC2)s1,i,i,i,?,i,i
COc1cc2c(cc1Cl)/C(=C\CCN(C)C)c1ccccc1S2,i,i,i,10µM,?,i
Cc1ccc(C(=O)NCCc2nnc3ccc(SCC(=O)N4CCCCC4)nn23)cc1,33,i,i,i,i,i
Cc1cccc(/C=C2\Sc3ccc(C(=O)NCC4CCCO4)cc3N(C)C2=O)c1 (configuration not stated),i,i,i,13µM,i,i
Cc1ccc(NC(=O)CN2C(=O)C(c3ccc(C)cc3)=NC23CCCCCC3)cc1,i,i,nt,10µM,i,i
COc1ccc(CCNC(=O)COc2ccc(N(C)S(=O)(=O)c3ccc(C)cc3)cc2)cc1,i,i,i,i,i,i
CCCCC(CC)C(=O)Nc1cc(C(=O)NCCC)ccc1N1CCC2(CC1)CC(c1ccccc1)=NO2 (configuration not stated),38,i,i,i,i,i
CCOc1cccc(/C=N/NC(=O)c2cc(-c3cccn3C)n[nH]2)c1O,i,i,i,?,?,i
S=C(NC1CCCCC1)N1CCN(c2ncccn2)CC1,i,i,i,i,i,i
c1ccc(CN2CCC(Nc3nc(-c4ccccc4)nc4ccccc34)CC2)cc1,i,i,i,5.01µM,?,i
COc1ccc(/C=N/NC(=O)CO/N=C(\C)c2cccs2)cc1,i,i,i,i,i,i
